From PubChem BioAssay (NCATS)
Records with an inconclusive call do not appear. Entries that show only a call come without a potency. Unmarked numbers belong to inactive results. Active and inactive are the calls of the source. Calls come from the whole dose curve; as a rule, active = well fitted curve in the direction sought with a large enough effect; inconclusive = small, poorly fitted or top-dose-only effect, or another doubt; inactive = no such curve, though single readings can be large; an effect the other way counts as inactive or inconclusive.

How the values were obtained:
[1] = target: N-terminal Xaa-Pro-Lys N-methyltransferase 1 (Homo sapiens) (UniProt Q9BV86); test: qHTS Assay for Inhibitors of N-terminal methyltransferase 1 (NTMT1): LOPAC validation of the NTMT1 SAHH-coupled ThioGlo3 Assay (AID 1347143); note: nearly all actives have a fitted effect of over 70% in size; note: potency is the fitted concentration of half-maximal effect
How it was run: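 Fluorescence read-out (excitation 340nm, emission 450nm) of SAH-derived thiol, measured via SAHH coupling and ThioGlo3, taken immediately and after a 30 min room-temperature reaction, then normalized to the background read. Enzyme: NTMT1 at 125nM; cofactor SAM 100uM in the added reagent.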

[2] = tested on: Zika virus NS2B-NS3 protease (unlinked); test: Optimization of GU AMC qHTS for Zika virus inhibitors: Unlinked NS2B-NS3 protease assay (AID 1347151); note: nearly all actives have a fitted effect of over 80% in size; note: potency is the fitted concentration of half-maximal effect
How it was run: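 Fluorescence gain (340/450 nm) over 15 min at room temperature, ~20% conversion, gave percent inhibition fitted to a 4-parameter Hill equation; enzyme was unlinked NS2B-NS3 (25 nM final), pH 8.0 Tris buffer.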

[3] = tested on: Zika virus NS2B-NS3 protease; test: Primary screen GU AMC qHTS for Zika virus inhibitors (AID 1347154); note: nearly all actives have a fitted effect of over 70% in size
How it was run: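 Unlinked Zika NS2B hydrophilic domain/NS3 protease domain noncovalent complex (25 nM final) in 10 mM Tris-HCl pH 8.0, 0.01% Tween 20, with AMC peptide substrate. Fluorescence (ex 340, em 450 nm) change over 15 min, room temperature; percent inhibition fitted to 4-parameter Hill equation.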

[4] = target: Lysine-specific demethylase 5B (Homo sapiens) (UniProt Q9UGL1); test: Optimization screen for KDM5B Histone Demethylases FDH coupled qHTS against the LOPAC library (AID 1347166)
How it was run: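 KDM5BDeltaAP (200nM final) preincubated 10 min with compound, then 12.5uM H3K4Me3, 25uM a-ketoglutarate, ascorbate, Fe(II), NAD+ and FDH added; 50mM HEPES pH 7.5, 0.01% Tween-20. NADH fluorescence (340/450 nm) change over 30 min, room temperature.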

[5] = qHTS to identify inhibitors of the type 1 interferon - major histocompatibility complex class I in skeletal muscle: primary screen against the NCATS LOPAC collection (AID 1347405);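 note: lytic HiBiT luminescence reporting HLA-B protein level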
How it was run: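 Immortalized human C25cl48 myoblasts with HiBiT knocked into endogenous HLA-B*08:01 were stimulated with 4.0 ng/ml IFN-beta and given compounds in a 7-point, 1:4.3 titration from 46 uM final; after 24 hrs, lytic HiBiT luminescence was read.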

[6] = qHTS to identify inhibitors of the type 1 interferon - major histocompatibility complex class I in skeletal muscle: primary screen against the NCATS Pharmaceutical Collection (AID 1347407);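 note: luminescence of HiBiT knocked into endogenous HLA-B as interferon-induced MHC class I level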
How it was run: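 Compounds […] were added to CRISPR-engineered HLA-B-HiBiT C25cl48 human myoblasts with 4.0 ng/ml IFN-beta. After 24 hrs at 37 C, cells were lysed and HiBiT luminescence measured.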

[7] = target: Furin (Homo sapiens) (UniProt P09958); test: Furin counterscreen qHTS for Zika virus inhibitors (AID 1347149); note: nearly all actives have a fitted effect of over 70% in size; note: potency is the fitted concentration of half-maximal effect
How it was run: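 Fluorogenic cleavage of BOC-RVRR-AMC (2 microM final, Km ~15 µM) was monitored (ex 340, em 450 nm) at 37C after 15 min RT preincubation of 5 nM furin with compounds in HEPES pH 7.0 buffer with CaCl2 and Triton X-100. Percent inhibition was fitted to a 4-parameter Hill curve.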

[8] = tested on: Zika virus NS2B-NS3 protease (linked construct); test: Confirmatory screen NINDS AMC qHTS for Zika virus inhibitors (AID 1347152); note: top concentration of the series differs between compounds; nearly all actives have a fitted effect of over 70% in size
How it was run: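 IC50s from 4-parameter Hill fits of percent inhibition, based on AMC fluorescence gain (340/450 nm) over 15 min with 10 microM Bz-Nle-KRR-AMC. Enzyme: 1 nM linked NS2B-NS3 in Tris-HCl pH 8.0; 15-min compound preincubation.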

[9] = tested on: Zika virus NS2B-NS3 protease (unlinked complex); test: Confirmatory screen GU AMC qHTS for Zika virus inhibitors (AID 1347153); note: nearly all actives have a fitted effect of over 70% in size
How it was run: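 Unlinked NS2B-NS3 complex (25 nM) in 10 mM Tris-HCl pH 8.0, 0.01% Tween 20 preincubated 15 min with compound, then 10 microM Bz-Nle-KRR-AMC (Km 18.3 µM). Fluorescence change over 15 min, normalized, Hill-fitted.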

[10] = Confirmatory screen NINDS Rhodamine qHTS for Zika virus inhibitors (AID 1347161); note: nearly all actives have a fitted effect of over 60% in size; note: potency is the fitted concentration of half-maximal effect
How it was run: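 Single-chain NS2B-NS3 protease, 25 nM, pH 8.0; compounds preincubated 15 min. Activity: Rhodamine110 release from 1.5 microM substrate over 15 min, room temperature, data fitted to 4-parameter Hill.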

[11] = Vero cells viability qHTS for Zika virus inhibitors (AID 1347167)
How it was run: (§1)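 Counter-screen for cytotoxicity of hits from NS2B-NS3 protease qHTS. Overnight-attached cells (2.5 x 10^5 cells/mL, DMEM/4% FBS) were dosed in titration, incubated 24 to 48 hours, then assayed by CellTiter Glo.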

[12] = HepG2 cells viability qHTS for Zika virus inhibitors (AID 1347168)
How it was run: as §1

[13] = tested on: Zika virus NS2B-NS3 protease (linked construct); test: Primary screen NINDS Rhodamine qHTS for Zika virus inhibitors (AID 1347160); settings: outcome: dose series up to 57.1 µM; note: nearly all actives have a fitted effect of over 55% in size
How it was run: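 Purified NS2B-NS3 protease with the NS2B hydrophilic domain joined by a flexible linker (25 nM) in 10 mM Tris-HCl pH 8.0, 0.01% Tween 20, preincubated 15 min at RT with compound; Rhodamine110 peptide substrate 1.5 µM; fluorescence change over 15 min; 4-parameter Hill fit.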

[14] = qHTS of pediatric cancer cell lines to identify multiple opportunities for drug repurposing: Confirmatory screen for Rh30 cells (AID 1347126); note: nearly all actives have a fitted effect of over 55% in size
How it was run: (§2)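 Cells (500-1,000/well) in growth media were settled 5 h at 37 degrees C, then given compounds for 48 h. Viability was read as CellTiter-Glo luminescence. Primary runs used MIPE at 11 points (0.78 nM-46 µM) and NPC at 8 points (0.59 nM-46 µM); follow-ups used 11 points.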

[15] = qHTS of pediatric cancer cell lines to identify multiple opportunities for drug repurposing: Confirmatory screen for Saos-2 cells (AID 1347127); note: nearly all actives have a fitted effect of over 60% in size
How it was run: as §2

[16] = qHTS of pediatric cancer cell lines to identify multiple opportunities for drug repurposing: Confirmatory screen for OHS-50 cells (AID 1347128);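 note: compound exposure lasted 48 h at 37 degrees C; nearly all actives have a fitted effect of over 55% in size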
How it was run: as §2

[17] = qHTS of pediatric cancer cell lines to identify multiple opportunities for drug repurposing: Confirmatory screen for SK-N-SH cells (AID 1347129);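 note: cells exposed to compound for 48 h before viability read; nearly all actives have a fitted effect of over 60% in size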
How it was run: as §2

[18] = tested on: Zika virus NS2B-NS3 protease (linked construct); test: 384 well plate NINDS Rhodamine confirmatory qHTS for Zika virus inhibitors (AID 1347164); settings: rhodamine-110 peptide substrate fluorescence;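 note: fluorescence from protease cleavage of Ac-LKRR-rhodamine 110 substrate; potency is the fitted concentration of half-maximal effect; nearly all actives have a fitted effect of over 65% in size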
How it was run: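 Fluorescence at 485/538 nm was measured 25 minutes after adding 10 microM Ac-LKRR-Rd substrate, in the dark at room temperature. The protease (5, 30 or 60 nM final) had been preincubated ~15 minutes with compound; aprotinin as control.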

[19] = tested on: Zika virus NS2B-NS3 protease (unlinked complex); test: Primary screen GU Rhodamine qHTS for Zika virus inhibitors: Unlinked NS2B-NS3 protease assay (AID 1347159); note: nearly all actives have a fitted effect of over 60% in size
How it was run: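 Noncovalent NS2B hydrophilic domain/NS3 protease complex (25 nM final) in 10 mM Tris-HCl pH 8.0, 0.01% Tween 20, preincubated 15 min with compounds (up to 114 microM), then 1.5 microM Rhodamine110 substrate. Fluorescence change over 15 min fitted to 4-parameter Hill.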

Sequence of N-terminal Xaa-Pro-Lys N-methyltransferase 1 (Homo sapiens) (Q9BV86 whole entry, looked up): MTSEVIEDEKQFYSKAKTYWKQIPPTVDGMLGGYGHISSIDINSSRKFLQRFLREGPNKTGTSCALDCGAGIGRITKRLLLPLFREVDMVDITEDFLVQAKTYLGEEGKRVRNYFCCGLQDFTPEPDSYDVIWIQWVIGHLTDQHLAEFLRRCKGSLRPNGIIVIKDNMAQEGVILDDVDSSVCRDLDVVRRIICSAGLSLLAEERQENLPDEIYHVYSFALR
Sequence of Lysine-specific demethylase 5B (Homo sapiens) (Q9UGL1 whole entry, looked up): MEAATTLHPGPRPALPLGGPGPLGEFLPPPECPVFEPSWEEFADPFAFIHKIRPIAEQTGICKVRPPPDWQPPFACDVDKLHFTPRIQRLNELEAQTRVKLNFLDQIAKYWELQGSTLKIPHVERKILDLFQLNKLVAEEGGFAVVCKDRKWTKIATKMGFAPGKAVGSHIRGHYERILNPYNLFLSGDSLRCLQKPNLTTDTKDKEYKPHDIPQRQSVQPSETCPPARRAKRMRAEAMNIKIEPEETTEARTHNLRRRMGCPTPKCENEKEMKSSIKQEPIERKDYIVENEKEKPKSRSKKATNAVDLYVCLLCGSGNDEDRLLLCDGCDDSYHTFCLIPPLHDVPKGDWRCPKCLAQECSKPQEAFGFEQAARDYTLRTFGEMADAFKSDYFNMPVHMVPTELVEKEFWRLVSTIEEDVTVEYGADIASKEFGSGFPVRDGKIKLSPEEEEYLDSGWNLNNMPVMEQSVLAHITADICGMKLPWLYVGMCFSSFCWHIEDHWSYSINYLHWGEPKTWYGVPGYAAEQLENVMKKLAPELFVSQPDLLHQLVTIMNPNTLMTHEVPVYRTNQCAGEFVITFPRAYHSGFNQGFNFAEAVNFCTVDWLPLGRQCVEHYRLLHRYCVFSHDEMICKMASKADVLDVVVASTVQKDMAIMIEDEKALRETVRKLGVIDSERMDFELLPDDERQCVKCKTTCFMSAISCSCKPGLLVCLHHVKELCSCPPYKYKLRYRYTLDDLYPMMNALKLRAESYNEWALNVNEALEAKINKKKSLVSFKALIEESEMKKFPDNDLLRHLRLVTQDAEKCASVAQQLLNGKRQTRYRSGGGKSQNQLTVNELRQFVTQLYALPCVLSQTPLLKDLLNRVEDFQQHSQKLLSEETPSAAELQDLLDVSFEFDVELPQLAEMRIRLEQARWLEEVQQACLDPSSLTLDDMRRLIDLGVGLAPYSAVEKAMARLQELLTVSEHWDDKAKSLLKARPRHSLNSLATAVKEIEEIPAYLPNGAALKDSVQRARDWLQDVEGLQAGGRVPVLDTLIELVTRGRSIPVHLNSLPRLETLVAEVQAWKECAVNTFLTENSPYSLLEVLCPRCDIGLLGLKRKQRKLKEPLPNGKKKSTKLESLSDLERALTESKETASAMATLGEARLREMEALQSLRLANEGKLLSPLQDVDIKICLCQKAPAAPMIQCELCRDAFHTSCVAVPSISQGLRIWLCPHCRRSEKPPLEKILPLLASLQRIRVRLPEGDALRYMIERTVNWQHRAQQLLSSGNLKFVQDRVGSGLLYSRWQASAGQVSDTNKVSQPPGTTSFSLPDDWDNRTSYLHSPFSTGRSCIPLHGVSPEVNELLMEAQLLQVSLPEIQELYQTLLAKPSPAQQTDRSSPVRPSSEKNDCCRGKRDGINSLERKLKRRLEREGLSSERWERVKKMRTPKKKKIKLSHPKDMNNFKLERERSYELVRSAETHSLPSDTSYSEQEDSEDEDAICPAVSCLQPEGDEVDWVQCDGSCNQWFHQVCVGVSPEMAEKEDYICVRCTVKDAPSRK
Sequence of Furin (Homo sapiens) (P09958 whole entry, looked up): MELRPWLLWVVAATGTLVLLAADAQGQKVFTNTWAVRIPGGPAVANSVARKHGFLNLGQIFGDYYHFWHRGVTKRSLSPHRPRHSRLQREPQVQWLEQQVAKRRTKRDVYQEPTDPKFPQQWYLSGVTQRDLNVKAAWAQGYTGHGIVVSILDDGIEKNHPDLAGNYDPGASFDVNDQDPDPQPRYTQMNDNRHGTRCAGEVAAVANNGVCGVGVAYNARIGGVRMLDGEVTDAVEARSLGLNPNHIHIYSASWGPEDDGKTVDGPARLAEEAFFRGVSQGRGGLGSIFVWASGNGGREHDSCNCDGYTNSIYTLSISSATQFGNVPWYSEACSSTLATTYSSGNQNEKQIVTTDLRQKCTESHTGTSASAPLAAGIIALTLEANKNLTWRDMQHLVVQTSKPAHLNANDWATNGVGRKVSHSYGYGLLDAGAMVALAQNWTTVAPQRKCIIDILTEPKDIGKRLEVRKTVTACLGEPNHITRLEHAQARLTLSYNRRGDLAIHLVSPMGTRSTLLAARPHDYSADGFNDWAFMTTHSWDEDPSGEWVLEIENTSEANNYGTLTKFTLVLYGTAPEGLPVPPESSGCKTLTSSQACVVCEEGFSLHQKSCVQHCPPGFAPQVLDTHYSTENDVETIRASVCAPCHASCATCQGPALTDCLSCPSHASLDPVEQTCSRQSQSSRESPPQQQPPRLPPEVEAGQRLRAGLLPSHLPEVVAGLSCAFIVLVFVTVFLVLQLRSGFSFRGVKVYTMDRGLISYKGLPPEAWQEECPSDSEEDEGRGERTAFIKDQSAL

CCN(CC)CC(=O)Nc1c(C)cccc1C
Potency [1]: inactive
Potency [2]: inactive
outcome [3]: inactive
Potency [4]: inactive
Potency [5]: inactive
Potency [6]: inactive

CCOC(=O)c1cnc2c(cnn2CC)c1NN=C(C)C
Potency [1]: 56.2 µM (active)
Potency [7]: inactive
outcome [8]: inactive
outcome [9]: inactive
outcome [3]: inactive
Potency [10]: inactive
Potency [4]: inactive
outcome [11]: inactive
outcome [12]: inactive
Potency [5]: inactive
Potency [6]: inactive

COc1ccc(CCN(C)CCCC(C#N)(c2cc(OC)c(OC)c(OC)c2)C(C)C)cc1OC (stereo unspecified)
Potency [1]: inactive
Potency [2]: inactive
outcome [3]: inactive
Potency [4]: inactive
Potency [5]: inactive
Potency [6]: inactive

CCCN1C[C@H](CSC)C[C@@H]2c3cccc4[nH]cc(c34)C[C@H]21
Potency [1]: inactive
Potency [2]: inactive
outcome [3]: inactive
outcome [13]: inactive
Potency [5]: inactive
Potency [6]: inactive

CC1=NS(=O)(=O)c2cc(Cl)ccc2N1
Potency [1]: inactive
Potency [2]: inactive
outcome [3]: inactive
Potency [4]: inactive
Potency [5]: inactive
Potency [6]: inactive

COc1cc(C(=O)OCCCN2CCCN(CCCOC(=O)c3cc(OC)c(OC)c(OC)c3)CC2)cc(OC)c1OC
Potency [1]: inactive
Potency [2]: inactive
outcome [3]: inactive
Potency [4]: inactive

CN(C)CC[C@@H](c1ccc(Br)cc1)c1ccccn1
Potency [1]: inactive
Potency [2]: inactive
outcome [3]: inactive
Potency [4]: inactive
Potency [5]: inactive
Potency [6]: inactive

CN(C)CCN(Cc1cccs1)c1ccccn1
Potency [1]: inactive
Potency [2]: inactive
outcome [3]: inactive
Potency [4]: inactive
Potency [5]: inactive
Potency [6]: inactive

C[C@]12CC[C@@H]3c4ccc(O)cc4C[C@@H](CCCCCCCCCS(=O)CCCC(F)(F)C(F)(F)F)[C@H]3[C@@H]1CC[C@@H]2O (stereo partly specified)
Potency [14]: inactive
Potency [15]: inactive
Potency [16]: inactive
Potency [17]: inactive
Potency [1]: inactive
Potency [2]: inactive
outcome [3]: inactive
Potency [4]: inactive
Potency [5]: inactive
Potency [6]: inactive

CN(C)[C@@H]1C(=O)C(C(N)=O)=C(O)[C@@]2(O)C(=O)C3=C(O)c4c(O)ccc(Cl)c4[C@@H](O)[C@H]3C[C@@H]12
Potency [1]: 56.2 µM (active)
Potency [2]: inactive
outcome [3]: inactive
Potency [10]: 12.4 µM (active)
Potency [18]: 25.1 µM (active)
Potency [5]: inactive
Potency [6]: inactive

C[C@H](CS)C(=O)N1CCC[C@H]1C(=O)O
Potency [1]: inactive
Potency [2]: inactive
outcome [3]: inactive

Cc1ccc(/C(=C\CN2CCCC2)c2ccccn2)cc1
Potency [1]: inactive
Potency [2]: inactive
outcome [3]: inactive

COC(=O)[C@H]1[C@H]2C[C@@H]3c4[nH]c5cc(OC)ccc5c4CCN3C[C@H]2C[C@@H](OC(=O)c2cc(OC)c(OC)c(OC)c2)[C@@H]1OC
Potency [1]: 56.2 µM (active)
Potency [7]: 27.1 µM (active)
Potency [2]: 15 µM (active)
outcome [8]: inactive
outcome [9]: inactive
outcome [3]: inactive
outcome [19]: inactive
outcome [13]: inactive
Potency [10]: inactive
outcome [11]: inactive
outcome [12]: inactive
Potency [6]: inactive
